In PubChem BioAssay (EPA / NIEHS):
Results filed as inconclusive are left out. Calls of active or inactive are those of the source. How the source made its calls, unless noted: active means hit-call score of the fitted dose curve at least 0.9, where 1 is the maximum; inactive means score below 0.9.

Assays:
[1] = read-out: Transforming Growth Factor (TGFB1), TGFB1 (gene 7040); test: LTEA_HepaRG_TGFB1: Life Technologies and Expression Analysis (LTEA) Assay for Transforming Growth Factor (TGFB1) Transporter using HepaRG (AID 2283533); settings: mRNA level, 48 h; actives raise or lower the signal
How it was run: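 Expression change of TGFB1 in human HepaRG cells is measured after a 48 h chemical exposure, up to 100 uM in 0.5% DMSO vehicle. Curves are fitted in both directions relative to the DMSO baseline.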

[2] = read-out: TIMP1, TIMP1 (gene 7076); test: LTEA_HepaRG_TIMP1: Life Technologies and Expression Analysis (LTEA) Assay for TIMP1 using HepaRG (AID 2283534); settings: mRNA level, 48 h; actives raise or lower the signal
How it was run: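 We dosed human liver HepaRG cultures for 48 hours with up to 100 uM test chemical and measured TIMP1 expression by qRT-PCR. Activity in either direction is fitted relative to the 0.5% DMSO vehicle.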

[3] = read-out: Tumor necrosis factor receptor 1 (TNFRSF1A), TNFRSF1A (gene 7132); test: LTEA_HepaRG_TNFRSF1A: Life Technologies and Expression Analysis (LTEA) Assay for Tumor necrosis factor receptor 1 (TNFRSF1A) using HepaRG (AID 2283535); settings: mRNA level, 48 h; actives raise or lower the signal
How it was run: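 Expression of TNFRSF1A in human HepaRG liver cells was measured by qRT-PCR 48 h after chemical dosing (maximum 100 uM). Bidirectional curve fitting used 0.5% DMSO as baseline.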

[4] = read-out: Thyroid Hormone Responsive (THRSP), THRSP (gene 7069); test: LTEA_HepaRG_THRSP: Life Technologies and Expression Analysis (LTEA) Assay for Thyroid Hormone Responsive (THRSP) using HepaRG (AID 2283536); settings: mRNA level, 48 h; actives raise or lower the signal
How it was run: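 mRNA induction or loss relative to 0.5% DMSO vehicle was fitted bidirectionally across an eight-point curve whose highest exposure was 100 uM. Human HepaRG liver cells received chemicals in duplicate over 48 h before RNA extraction.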

[5] = read-out: Cellular tumor antigen p53 (Homo sapiens) (UniProt P04637); test: LTEA_HepaRG_TP53: Life Technologies and Expression Analysis (LTEA) Assay for Tumor Protein P53 (TP53) using HepaRG (AID 2283537); settings: mRNA level, 48 h; actives raise or lower the signal
How it was run: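 TP53 transcript measured by qRT-PCR, normalized to three housekeeping genes, after 48 h treatment of human HepaRG cultures with chemicals from 100 uM downward in half-log steps (0.5% DMSO vehicle, serum-free induction medium). Up- or down-regulation fitted against DMSO.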

[6] = read-out: UDP glucuronosyltransferase (UGT1A1), UGT1A1 (gene 54658); test: LTEA_HepaRG_UGT1A1: Life Technologies and Expression Analysis (LTEA) Assay for UDP glucuronosyltransferase (UGT1A1) using HepaRG (AID 2283538); settings: mRNA level, 48 h; actives raise or lower the signal
How it was run: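 Differentiated human HepaRG cells in serum-free induction medium were exposed in duplicate for 48 h to eight half-log concentrations up to 100 uM in 0.5% DMSO. UGT1A1 mRNA was quantified by TaqMan qRT-PCR, normalized to ACTB, GAPDH and POLR2A, and fitted bidirectionally against DMSO.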

[7] = read-out: UDP glucuronosyltransferase (UGT1A6), UGT1A6 (gene 54578); test: LTEA_HepaRG_UGT1A6: Life Technologies and Expression Analysis (LTEA) Assay for UDP glucuronosyltransferase (UGT1A6) using HepaRG (AID 2283539); settings: mRNA level, 48 h; actives raise or lower the signal
How it was run: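 Endpoint is UGT1A6 transcript induction or loss in a human liver cell line, quantified by TaqMan qRT-PCR 48 h after dosing. Concentrations ran from 100 uM downward in half-log steps in 0.5% DMSO; activity was fitted in both directions versus vehicle.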

[8] = read-out: X-box binding protein 1 (XBP1), XBP1 (gene 7494); test: LTEA_HepaRG_XBP1: Life Technologies and Expression Analysis (LTEA) Assay for X-box binding protein 1 (XBP1) using HepaRG (AID 2283540); settings: mRNA level, 48 h; actives raise or lower the signal
How it was run: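 Human HepaRG monolayers receive test chemical for 48 h across an eight-point half-log series starting at 100 uM. XBP1 mRNA gain or loss is scored against DMSO by qRT-PCR.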

[9] = LTEA_HepaRG_LDH_cytotoxicity: Cytotoxicity Assessment in the Life Technologies and Expression Analysis (LTEA) Assay (AID 2283563; active means hit-call score of the fitted dose curve at least 0.9, where 1 is the maximum;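 on AC50: LDH activity released into spent culture medium as a marker of cell death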)
How it was run: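 Human HepaRG hepatic cells are treated with test chemicals for 48 h at up to 100 uM in 0.5% DMSO. Cytotoxicity is scored from medium LDH against the vehicle control.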

[10] = ATG_XTT_Cytotoxicity: Cytotoxicity Assessment in the Attagene TRANS-FACTORIAL HepG2 Assay (AID 2283584; active means hit-call score of the fitted dose curve at least 0.9, where 1 is the maximum;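 on AC50: XTT signal for cell number as viability in transfected HepG2 cells; cells exposed to compound for 24 h before reading; active means loss of viability signal versus DMSO baseline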)
How it was run: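 Transfect HepG2 with GAL4-UAS reporter units, dose compound, incubate 24 h, then measure viable cell number by XTT. Fit concentration response against DMSO baseline.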

Measured: AC50

Chain of Cellular tumor antigen p53 (Homo sapiens) (P04637 whole entry, looked up): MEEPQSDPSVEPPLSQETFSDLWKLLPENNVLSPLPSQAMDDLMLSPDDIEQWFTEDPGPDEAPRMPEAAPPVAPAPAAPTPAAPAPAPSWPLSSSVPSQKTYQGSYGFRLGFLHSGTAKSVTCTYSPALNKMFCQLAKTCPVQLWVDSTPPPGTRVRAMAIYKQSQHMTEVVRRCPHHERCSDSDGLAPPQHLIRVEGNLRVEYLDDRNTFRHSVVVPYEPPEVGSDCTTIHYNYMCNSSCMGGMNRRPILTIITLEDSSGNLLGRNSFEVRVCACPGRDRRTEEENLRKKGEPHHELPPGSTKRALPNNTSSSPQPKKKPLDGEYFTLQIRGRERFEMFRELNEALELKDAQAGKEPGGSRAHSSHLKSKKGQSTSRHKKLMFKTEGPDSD

CCCCCCCCCCCCCCOS(=O)(=O)O
inactive: all assays above

Cc1c(C)c2c(c(C)c1O)CCC(C)(COc1ccc(CC3SC(=O)NC3=O)cc1)O2 (stereo unspecified)
active: [1] 12 µM | [2] 50 µM | [4] 27.1 µM | [9] 76.3 µM
not listed: [10]
inactive: all other assays above

O=C1O[C@H]([C@H](O)CO)C(O)=C1O
inactive: all assays above

c1ccc2occc2c1
inactive: all assays above

CCCCCCC(CCCCCCCCCCC(=O)OCC(COC(C)=O)OC(C)=O)OC(C)=O (stereo unspecified)
inactive: all assays above

CCCCc1nc2cccnc2n1Cc1ccc(-c2ccccc2-c2nnn[nH]2)cc1
active: [4] 35.5 µM | [6] 18.8 µM
inactive: all other assays above

Cc1cc(Cc2ccc(N)c(C)c2)ccc1N
active: [6] 28.1 µM
inactive: all other assays above

C=CCc1ccc(OC)c(OC)c1
not listed: [10]
inactive: all other assays above

NC(=Nc1ccccc1)Nc1ccccc1
active: [4] 12.8 µM
not listed: [9] | [10]
inactive: all other assays above

CCCCC(CC)COP(=O)(OCC(CC)CCCC)OCC(CC)CCCC (stereo unspecified)
active: [6] 13.3 µM
inactive: all other assays above

S=c1[nH]c2ccccc2s1
inactive: all assays above

Oc1ccccc1O
not listed: [10]
inactive: all other assays above

OCC(O)CO
not listed: [10]
inactive: all other assays above

O=C1OC(c2ccc(O)cc2)(c2ccc(O)cc2)c2ccccc21
active: [4] 80.3 µM | [6] 82 µM | [7] 72.6 µM
inactive: all other assays above

NCCOCCOCCN
inactive: all assays above

CC(C)c1cccc(C(C)C)c1NC(=O)NS(=O)(=O)c1cc(C(C)(C)O)co1
not listed: [10]
inactive: all other assays above

CCCC[C@H]1CN(CC2CCOCC2)C(=O)OC12CCN(C1(C)CCN(C(=O)c3c(C)ncnc3C)CC1)CC2
inactive: all assays above

CS(=O)(=O)c1ccc([C@@H](C[C@H]2CCC(=O)C2)C(=O)Nc2cnccn2)cc1Cl
active: [1] 1.22 µM | [3] 14.8 µM | [4] 27.2 µM | [5] 1.09 µM | [8] 1.33 µM
inactive: all other assays above

CCc1nc(N)nc(N)c1-c1ccc(Cl)cc1
active: [4] 76.3 µM | [9] 66.1 µM
inactive: all other assays above

CN(C)C(=O)NC1(c2ccccc2)CCN(CCC[C@]2(c3ccc(Cl)c(Cl)c3)CCCN(C(=O)c3ccccc3)C2)CC1
active: [1] 9.26 µM | [6] 22 µM | [7] 22 µM | [8] 12.5 µM | [9] 19.1 µM
inactive: [2] | [3] | [4] | [5]

Oc1ccc(O)cc1
inactive: all assays above

CCC(C)N(C)C(=O)c1cc2ccccc2c(-c2ccccc2Cl)n1 (stereo unspecified)
active: [6] 2.1 µM
inactive: all other assays above

CO[C@@H]1COCC[C@@H]1N[C@@H]1CC[C@@](C(=O)N2CCc3ncc(C(F)(F)F)cc3C2)(C(C)C)C1
not listed: [10]
inactive: all other assays above

COc1ccc(C(=O)Nc2nc3ccccc3c(NCc3ccccc3)c2C#N)cc1
active: [1] 7.58 µM | [4] 13.6 µM | [6] 3.8 µM | [8] 13.2 µM
not listed: [10]
inactive: all other assays above

O=C(O)c1[nH]n(-c2ccc(S(=O)(=O)O)cc2)c(=O)c1N=Nc1ccc(S(=O)(=O)O)cc1
not listed: [10]
inactive: all other assays above

COC(=O)CCCC(=O)OC
inactive: all assays above

CCCCCCCC(=O)OC
inactive: all assays above

CC(=O)S[C@H](C(=O)N[C@H]1Cc2ccccc2[C@H]2CCC[C@@H](C(=O)O)N2C1=O)C(C)C
not listed: [10]
inactive: all other assays above

Cc1ccc(C(C)(C)C)c(O)c1
inactive: all assays above

CCOCCOCCO
not listed: [8]
inactive: all other assays above

O=C(O)CC(O)(CC(=O)O)C(=O)O
not listed: [8] | [10]
inactive: all other assays above

CCCCC(CC)CO (stereo unspecified)
not listed: [8]
inactive: all other assays above

CCCCC(CC)COC(=O)CCCCCCCC(=O)OCC(CC)CCCC (stereo unspecified)
not listed: [8]
inactive: all other assays above

O=C(O)CN(CC(=O)O)CC(=O)O
not listed: [8]
inactive: all other assays above

CCCCOC(=O)CCCCC(=O)OCCCC
not listed: [5] | [10]
inactive: all other assays above

Cc1cc(SC2=C(O)C[C@@](CCc3ccc(N)cc3)(C(C)C)OC2=O)c(C(C)(C)C)cc1CO
active: [6] 1.38 µM
not listed: [8] | [10]
inactive: all other assays above

Nc1nc(Cl)nc2c1ncn2[C@H]1C[C@H](O)[C@@H](CO)O1
inactive: [2] | [5] | [10]
active: [1] 0.365 µM | [3] 0.732 µM | [4] 0.888 µM | [6] 1.66 µM | [7] 2.42 µM | [9] 8.62 µM

COC(=O)CCC(=O)OC
not listed: [8]
inactive: all other assays above

CC(N)=O
active: [3] 0.243 µM
not listed: [5]
inactive: all other assays above

CN(C)CCCN1c2ccccc2Sc2ccc(Cl)cc21
active: [1] 12.5 µM | [4] 15.8 µM | [9] 38.4 µM | [10] 43.2 µM
not listed: [8]
inactive: all other assays above

CN(C)CCCN(C)CCCN(C)C
not listed: [8]
inactive: all other assays above

COc1ccc(OC(F)(F)F)cc1CN[C@H]1CCCN[C@H]1c1ccccc1
inactive: [1] | [2] | [4]
active: [3] 93.1 µM | [5] 77.7 µM | [6] 83.8 µM | [7] 89.9 µM | [9] 73.6 µM
